# Assay results reported in PubChem BioAssay (NCATS).
# Values joined by “and” are separate entries in the source; they are usually repeats but may differ in a detail not shown here. Identical values can stand only once. Inconclusive results are not listed. Where a call stands in place of a potency, no number is given. Active and inactive are the calls of the source. Unless noted, the call rests on the fitted dose curve.
# What was measured:
# [1] = biological target: Bile acid receptor (Homo sapiens) (UniProt Q96RI1); assay: qHTS assay for small molecule agonists of farnesoid X receptor signaling (AID 588527); conditions: HEK293T FXR-UAS-bla, beta-lactamase ratio, 16 h; stronger effect = higher value
# Chain of Bile acid receptor (Homo sapiens) (Q96RI1 whole entry, looked up): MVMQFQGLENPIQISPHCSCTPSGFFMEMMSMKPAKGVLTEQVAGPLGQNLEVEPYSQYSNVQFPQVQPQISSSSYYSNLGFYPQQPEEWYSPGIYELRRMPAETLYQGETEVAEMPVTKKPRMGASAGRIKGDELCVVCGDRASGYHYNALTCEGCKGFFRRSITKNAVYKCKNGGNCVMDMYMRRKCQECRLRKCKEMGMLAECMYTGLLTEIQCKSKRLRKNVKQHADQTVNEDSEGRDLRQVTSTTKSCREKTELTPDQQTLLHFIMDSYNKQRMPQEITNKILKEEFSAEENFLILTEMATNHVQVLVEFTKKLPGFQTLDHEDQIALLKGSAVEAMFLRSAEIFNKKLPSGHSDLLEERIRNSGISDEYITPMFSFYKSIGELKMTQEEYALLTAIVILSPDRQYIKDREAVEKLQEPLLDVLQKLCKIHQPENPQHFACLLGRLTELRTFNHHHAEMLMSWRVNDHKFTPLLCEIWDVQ
# Summary of the method: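 Read-out: beta-lactamase reporter fluorescence with CCF4 substrate in GeneBLAzer FXR-UAS-bla HEK293T cells, after 16 h compound exposure at 37 C. Response scaled between DMSO basal (0%) and chenodeoxycholic acid at 100 uM (100%).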
# [2] = biological target: Peroxisome proliferator-activated receptor delta (Homo sapiens) (UniProt Q03181); assay: qHTS assay for small molecule agonists of peroxisome proliferator-activated receptor delta signaling (AID 588534); conditions: HEK293T PPARdelta-UAS-bla, beta-lactamase ratio, 18 h; series mostly up to 76.7 µM
# Chain of Peroxisome proliferator-activated receptor delta (Homo sapiens) (Q03181 whole entry, looked up): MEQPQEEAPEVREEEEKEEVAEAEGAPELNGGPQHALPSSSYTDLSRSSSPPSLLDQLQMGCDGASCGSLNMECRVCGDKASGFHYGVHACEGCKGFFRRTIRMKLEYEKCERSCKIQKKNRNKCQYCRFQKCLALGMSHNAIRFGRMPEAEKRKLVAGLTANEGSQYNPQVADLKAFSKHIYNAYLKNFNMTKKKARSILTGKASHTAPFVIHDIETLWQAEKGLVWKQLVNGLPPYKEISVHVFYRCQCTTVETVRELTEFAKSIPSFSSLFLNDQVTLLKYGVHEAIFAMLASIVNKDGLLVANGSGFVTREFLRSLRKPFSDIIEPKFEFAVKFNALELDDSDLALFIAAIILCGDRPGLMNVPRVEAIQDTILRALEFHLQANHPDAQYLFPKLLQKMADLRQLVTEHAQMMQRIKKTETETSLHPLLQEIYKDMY
# Summary of the method: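 Agonist-mode qHTS; reporter cells, 5 hrs 37 C pre-incubation; compound titration, 18 hrs 37 C; CCF4 dye, 2 hrs RT; fluorescence read. EC50/efficacy via Hill fit.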
# [3] = qHTS assay for small molecule antagonists of peroxisome proliferator-activated receptor delta signaling (AID 588535; active means well fitted inhibition curve with a large enough effect in the signal ratio, with a control signal flat, not every such curve was filed as active; the % refers to the signal ratio; further: potency means the concentration at half of the fitted maximal effect;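 on max response: cells co-treated with a PPAR-delta agonist as stimulator during compound exposure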); conditions: HEK293T PPARd-UAS-bla, beta-lactamase FRET ratio, 18 h; 460 nm channel
# Summary of the method: (§1)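 Inhibition of PPAR-delta response element-driven beta-lactamase expression is measured in HEK293T cells exposed to a compound titration series for 18 hrs at 37 C. Half-maximal inhibition comes from Hill equation fitting.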
# [4] = biological target: Peroxisome proliferator-activated receptor delta (Homo sapiens) (UniProt Q03181); assay: as above; conditions: HEK293T PPARd-UAS-bla, beta-lactamase FRET ratio, 18 h; series mostly up to 76.7 µM
# Summary of the method: as §1
# [5] = biological target: Bile acid receptor (Homo sapiens) (UniProt Q96RI1); assay: qHTS assay for small molecule antagonists of farnesoid X receptor signaling (AID 588526); conditions: HEK293T FXR-UAS-bla, beta-lactamase ratio, antagonist mode; series mostly up to 76.7 µM; further: potency means the concentration at half of the fitted maximal effect
# Summary of the method: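 Concentration-response titrations were fitted to the Hill equation for half-maximal inhibition and maximal response, with data normalised to 50 uM chenodeoxycholic acid and DMSO control wells. Cells: FXR-UAS-bla HEK293T, dialyzed FBS.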
# [6] = biological target: Glucocorticoid receptor (Homo sapiens) (UniProt P04150); assay: qHTS assay for small molecule agonists of glucocorticoid receptor signaling (AID 588532; active means well fitted curve in the direction sought with a large enough effect in the signal ratio, with a control signal flat; the % refers to the signal ratio); conditions: HeLa MMTV-bla, beta-lactamase ratio, agonist, 18 h; stronger effect = higher value; percent of dexamethasone control, DMSO zero
# Chain of Glucocorticoid receptor (Homo sapiens) (P04150 whole entry, looked up): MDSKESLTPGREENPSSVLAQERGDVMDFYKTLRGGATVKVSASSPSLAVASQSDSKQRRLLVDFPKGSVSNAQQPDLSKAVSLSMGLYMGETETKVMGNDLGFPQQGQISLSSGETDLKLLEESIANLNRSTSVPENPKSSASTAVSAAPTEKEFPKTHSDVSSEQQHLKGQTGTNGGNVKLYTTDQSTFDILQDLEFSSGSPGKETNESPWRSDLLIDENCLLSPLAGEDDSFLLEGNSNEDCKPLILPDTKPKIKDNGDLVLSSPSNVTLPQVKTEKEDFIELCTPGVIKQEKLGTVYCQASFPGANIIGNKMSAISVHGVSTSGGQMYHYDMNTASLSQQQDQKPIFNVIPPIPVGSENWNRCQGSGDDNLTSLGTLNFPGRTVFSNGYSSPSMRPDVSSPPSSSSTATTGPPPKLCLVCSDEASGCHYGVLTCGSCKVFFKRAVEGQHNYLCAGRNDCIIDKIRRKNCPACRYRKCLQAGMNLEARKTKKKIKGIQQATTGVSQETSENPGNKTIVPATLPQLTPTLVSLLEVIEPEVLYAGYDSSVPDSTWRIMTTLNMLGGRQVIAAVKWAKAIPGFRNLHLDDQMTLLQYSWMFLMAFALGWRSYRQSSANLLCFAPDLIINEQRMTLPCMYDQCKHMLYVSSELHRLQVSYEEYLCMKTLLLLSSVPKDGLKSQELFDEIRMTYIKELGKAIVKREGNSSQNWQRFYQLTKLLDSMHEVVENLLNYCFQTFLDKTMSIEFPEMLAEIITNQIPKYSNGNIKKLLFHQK
# Summary of the method: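 Stimulation of a glucocorticoid response element-driven beta-lactamase gene was measured in HeLa cells. Responses were scaled between DMSO basal and 0.1 uM dexamethasone, then fitted for half-maximal stimulation.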
# [7] = biological target: Glucocorticoid receptor (Homo sapiens) (UniProt P04150); assay: qHTS assay for small molecule antagonists of glucocorticoid receptor signaling (AID 588533; active means well fitted inhibition curve with a large enough effect in the signal ratio, with a control signal flat, not every such curve was filed as active; the % refers to the signal ratio;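 further: cells stimulated with 2 nM dexamethasone as agonist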; further: potency means the concentration at half of the fitted maximal effect); conditions: HeLa MMTV-bla, GRE beta-lactamase ratio, antagonist mode, 18 h; series mostly up to 76.8 µM
# Summary of the method: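 Antagonist-mode qHTS: compound titrations added to GRE-bla HeLa cells, then dexamethasone 2 nM final; 18 h, 37 C. CCF4 FRET fluorescence normalized to dexamethasone and DMSO; IC50 from Hill fit.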
# [8] = biological target: Peroxisome proliferator-activated receptor gamma (Homo sapiens) (UniProt P37231); assay: qHTS assay for small molecule agonists of peroxisome proliferator-activated receptor gamma signaling (AID 588536; active means well fitted curve in the direction sought with a large enough effect in the signal ratio, with a control signal flat, not every such curve was filed as active; the % refers to the signal ratio); conditions: HEK293 PPARg-UAS-bla, beta-lactamase ratio, 16 h, percent of rosiglitazone response, DMSO as zero; series mostly up to 76.7 µM
# Chain of Peroxisome proliferator-activated receptor gamma (Homo sapiens) (P37231 whole entry, looked up): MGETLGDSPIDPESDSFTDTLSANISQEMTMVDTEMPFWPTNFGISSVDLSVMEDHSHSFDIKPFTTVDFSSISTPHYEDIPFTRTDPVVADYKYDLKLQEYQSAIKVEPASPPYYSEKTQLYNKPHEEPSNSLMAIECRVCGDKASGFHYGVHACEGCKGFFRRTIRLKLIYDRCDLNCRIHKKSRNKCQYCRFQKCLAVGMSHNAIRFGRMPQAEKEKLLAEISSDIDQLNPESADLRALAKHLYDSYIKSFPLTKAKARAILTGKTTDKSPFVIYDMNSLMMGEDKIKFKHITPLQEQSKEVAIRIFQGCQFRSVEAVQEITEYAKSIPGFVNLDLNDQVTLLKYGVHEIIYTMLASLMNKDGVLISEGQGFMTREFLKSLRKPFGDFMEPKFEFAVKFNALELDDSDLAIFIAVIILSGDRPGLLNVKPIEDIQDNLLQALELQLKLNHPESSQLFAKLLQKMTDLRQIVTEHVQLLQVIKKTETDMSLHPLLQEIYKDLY
# Summary of the method: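 Beta-lactamase reporter read-out: CCF4 fluorescence (ex 405, em 460/530 nm) after 2 h at RT. HEK293 GeneBLAzer cells were treated for 16 h at 37 C. Hill fits gave EC50 and efficacy versus 2 uM rosiglitazone (100%) and DMSO (0%).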
# [9] = biological target: Peroxisome proliferator-activated receptor gamma (Homo sapiens) (UniProt P37231); assay: qHTS assay for small molecule antagonists of peroxisome proliferator-activated receptor gamma signaling (AID 588537; active means well fitted inhibition curve with a large enough effect in the signal ratio, with a control signal flat, not every such curve was filed as active; the % refers to the signal ratio; further: potency means the concentration at half of the fitted maximal effect); conditions: HEK293 PPARg-UAS-bla, beta-lactamase ratio, antagonist mode; series mostly up to 76.8 µM
# Summary of the method: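 Compounds are tested as concentration series for inhibition of rosiglitazone-driven (50 nM) reporter expression in GeneBLAzer PPAR-gamma-UAS-bla HEK293 cells. After 16 h at 37 C, CCF4 substrate is added for 2 h at room temperature and blue/green fluorescence is measured.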
# [10] = biological target: Vitamin D3 receptor (Homo sapiens) (UniProt P11473); assay: qHTS assay for small molecule antagonists of vitamin D receptor signaling (AID 588541); conditions: HEK293T VDR-UAS-bla, beta-lactamase ratio, antagonist mode; series mostly up to 76.7 µM;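 further: receptor activated by calcitriol during compound treatment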
# Chain of Vitamin D3 receptor (Homo sapiens) (P11473 whole entry, looked up): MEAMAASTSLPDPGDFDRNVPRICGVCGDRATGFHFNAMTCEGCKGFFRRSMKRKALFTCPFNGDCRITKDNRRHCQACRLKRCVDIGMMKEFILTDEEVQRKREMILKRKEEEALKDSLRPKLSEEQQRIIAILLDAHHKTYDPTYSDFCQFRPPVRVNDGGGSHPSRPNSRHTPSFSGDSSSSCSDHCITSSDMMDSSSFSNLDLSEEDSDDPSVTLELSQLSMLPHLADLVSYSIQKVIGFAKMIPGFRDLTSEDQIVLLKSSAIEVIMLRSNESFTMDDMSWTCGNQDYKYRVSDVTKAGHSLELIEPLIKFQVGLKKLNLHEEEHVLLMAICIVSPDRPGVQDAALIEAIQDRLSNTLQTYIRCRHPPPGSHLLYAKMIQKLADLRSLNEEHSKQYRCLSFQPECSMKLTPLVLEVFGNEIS
# Summary of the method: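 VDR-UAS-bla HEK293T cells (2000/well, 2% charcoal-stripped FBS) were treated with titrated compounds plus 1-alpha,25-dihydroxyvitamin D3 (50 nM or 3 nM final) for 16 h at 37 C. CCF4 beta-lactamase fluorescence was read; Hill fits gave IC50.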
structure (smiles),measurement,setting,value
CC[n+]1c(-c2ccccc2)c2cc(N)ccc2c2ccc(N)cc21,activation,[1],9.69% (inactive)
same,outcome,[2],inactive
same,max response,[3],-102%
same,Potency,[4],31.6 µM (active)
CCNc1nc(Cl)nc(NCC)n1,Potency,[5],inactive
same,activation,[1],-2% (inactive)
same,activation,[6],3.33% (inactive)
same,Potency,[7],inactive
same,outcome,[8],inactive
same,Potency,[9],inactive
same,outcome,[10],inactive
O=C1C(c2[nH]c3ccccc3c2O)=Nc2ccccc21,activation,[1],0.121% (inactive)
same,outcome,[2],inactive
Cc1ccc(O)cc1,activation,[1],-0.678% (inactive)
same,outcome,[2],inactive
O=C(NC(=O)c1c(F)cccc1F)Nc1cc(Cl)c(OC(F)(F)C(F)C(F)(F)F)cc1Cl (centres undefined),Potency,[5],inactive
same,activation,[1],-0.875% (inactive)
same,activation,[6],15.8% (inactive)
same,outcome,[8],inactive
same,Potency,[9],inactive
same,outcome,[10],inactive
CCN(CC)CCOc1ccc(/C(=C(\Cl)c2ccccc2)c2ccccc2)cc1,activation,[1],1.52% (inactive)
Cc1c(N(C)C)c(=O)n(-c2ccccc2)n1C,activation,[1],-2.31% (inactive)
same,outcome,[2],inactive
CNC(=O)Oc1cccc2ccccc12,Potency,[5],inactive
same,activation,[1],-1.5% (inactive)
same,outcome,[2],inactive
same,max response,[3],25.4%
same,Potency,[4],inactive
same,outcome,[10],inactive
Cc1ccc(N=CN(C)C=Nc2ccc(C)cc2C)c(C)c1,activation,[6],6.83% (inactive)
same,Potency,[7],inactive
CCOP(=S)(OCC)O/N=C(\C#N)c1ccccc1,activation,[1],8.69% (inactive)
same,activation,[6],-3.68% (inactive)
same,Potency,[7],inactive
same,outcome,[2],inactive
C[C@H]1C(=O)O[C@@H]2CCN3CC=C(COC(=O)[C@](C)(O)[C@]1(C)O)[C@H]23,Potency,[5],inactive
same,activation,[1],2.9% (inactive)
same,activation,[6],8.93% (inactive)
same,Potency,[7],inactive
same,outcome,[2],inactive
same,outcome,[8],inactive
same,Potency,[9],inactive
same,outcome,[10],inactive
O=C1c2cccc(O)c2C(=O)c2c(O)cccc21,activation,[1],-5% (inactive)
same,outcome,[2],inactive
C[C@@H]1C[C@@H]([C@H](O)CC2CC(=O)NC(=O)C2)C(=O)[C@@H](C)C1,Potency,[5],inactive
same,activation,[1],0.176% (inactive) and -1.82% (inactive) and 1.78% (inactive)
same,outcome,[2],inactive
same,max response,[3],-115% and -59.6%
same,Potency,[4],316 nM (active) and 199 nM (active)
same,outcome,[8],inactive
CCOc1ccc(NC(C)=O)cc1,activation,[1],0.406% (inactive) and 4.82% (inactive)
O=c1ccc2ccccc2o1,activation,[1],2.18% (inactive) and -1.67% (inactive)
CCN(CC)C(=O)c1cccc(C)c1,activation,[1],0.006% (inactive) and -2.52% (inactive)
same,outcome,[2],inactive
O=C(Nc1ccc(Cl)cc1)Nc1ccc(Cl)c(Cl)c1,activation,[1],1.41% (inactive)
Cc1cc(C(C)(C)C)c(O)c(C(C)(C)C)c1,activation,[1],9.91% (inactive) and 2.64% (inactive)
same,outcome,[2],inactive
O=C(OCc1ccccc1)c1ccc(O)cc1,activation,[1],1.11% (inactive)
Oc1c(Cl)cc(Cl)cc1Sc1cc(Cl)cc(Cl)c1O,activation,[1],-0.242% (inactive)
CN(C)C(=S)SSC(=S)N(C)C,activation,[1],3.15% (inactive)
same,activation,[6],0.667% (inactive) and -2.28% (inactive)
same,Potency,[7],inactive
same,outcome,[2],inactive
same,max response,[3],11.3%
same,Potency,[4],inactive
Oc1ccc(Cl)cc1Cc1cc(Cl)ccc1O,Potency,[5],7.94 µM (active)
same,activation,[1],1.29% (inactive)
same,outcome,[2],inactive
same,Potency,[9],35.5 µM (active)
CC(O)COc1ccccc1 (centres undefined),activation,[1],-2.72% (inactive)
same,outcome,[2],inactive
CN(C)c1ccc(C(=C2C=CC(=[N+](C)C)C=C2)c2ccc(N(C)C)cc2)cc1,activation,[1],-3.58% (inactive) and -3.47% (inactive)
CCCCCCCCCCCCCCCC[n+]1ccccc1,outcome,[2],inactive
CN(C)CCC(c1ccccc1)c1ccccn1 (centres undefined),outcome,[2],inactive
C#C[C@]1(O)CC[C@H]2[C@@H]3CCc4cc(O)ccc4[C@H]3CC[C@@]21C,outcome,[2],inactive
CCCCCCCCCCCC[N+](C)(C)Cc1ccccc1,outcome,[2],inactive
CC(=O)OC/C=C(C)/C=C/C=C(C)/C=C/C1=C(C)CCCC1(C)C,outcome,[2],inactive
C=CCOC(Cn1ccnc1)c1ccc(Cl)cc1Cl (centres undefined),activation,[6],-7.13% (inactive) and -8.27% (inactive)
same,Potency,[7],inactive
same,outcome,[2],inactive
same,max response,[3],-52.6% and -29.4%
same,Potency,[4],inactive
same,outcome,[10],inactive
Nc1ccc(N=Nc2ccccc2)c(N)n1,outcome,[2],inactive
Nc1ccc(S(=O)(=O)Nc2nccs2)cc1,outcome,[2],inactive
COP(=O)(OC)C(O)C(Cl)(Cl)Cl (centres undefined),activation,[6],3.67% (inactive)
same,outcome,[2],inactive
COc1ccc(C(Cl)=C(c2ccc(OC)cc2)c2ccc(OC)cc2)cc1,outcome,[2],inactive
Nc1ccn([C@H]2CC[C@@H](CO)O2)c(=O)n1,outcome,[2],inactive
COC(=O)C1=C(C)NC(C)=C(C(=O)OC)C1c1ccccc1[N+](=O)[O-],Potency,[7],31.6 µM (active)
CCCCC(CC)COC(=O)C(C#N)=C(c1ccccc1)c1ccccc1 (centres undefined),outcome,[2],inactive
CCCCCC(N)=O,outcome,[2],inactive
COP(=S)(OC)Oc1ccc(Sc2ccc(OP(=S)(OC)OC)cc2)cc1,outcome,[2],inactive
same,max response,[3],-0.163%
same,Potency,[4],inactive
same,outcome,[8],inactive
same,outcome,[10],inactive
COP(=O)(OC)OC=C(Cl)Cl,outcome,[2],inactive
same,max response,[3],3.66% and 4.74% and -42.4%
same,Potency,[4],inactive
same,outcome,[8],inactive
CC(=O)[C@@]1(O)CC[C@H]2[C@@H]3CCC4=CC(=O)CC[C@]4(C)[C@H]3CC[C@@]21C,outcome,[2],inactive
NS(=O)(=O)c1cc(C(=O)O)c(NCc2ccco2)cc1Cl,outcome,[2],inactive
CC1(C)[C@@H]2CC[C@@]1(C)C(=O)C2,outcome,[2],inactive
N[C@@H](Cc1c[nH]c2ccc(O)cc12)C(=O)O,outcome,[2],inactive
CCCCCCCCCCCC[N+](C)(C)CCOc1ccccc1,outcome,[2],inactive
same,outcome,[10],inactive
C[C@]12CCC(=O)C=C1CC[C@@H]1[C@@H]2[C@@H](O)C[C@@]2(C)[C@H]1CC[C@]2(O)C(=O)CO,outcome,[2],inactive
CCCCCCCC/C=C\CCCCCCCCN,outcome,[2],inactive
NCCNc1cccc2ccccc12,outcome,[2],inactive
O=C(CCl)c1ccc(Cl)cc1Cl,activation,[6],-10.9% (inactive)
same,Potency,[7],14.1 µM (active)
same,outcome,[2],inactive
Oc1c(Br)cc(Br)cc1Br,outcome,[2],inactive
same,max response,[3],18.5%
same,Potency,[4],inactive
same,outcome,[8],inactive
same,Potency,[9],inactive
C=C[C@@]1(C)CC(=O)[C@]2(O)[C@@]3(C)[C@@H](O)CCC(C)(C)[C@@H]3[C@H](O)[C@H](OC(C)=O)[C@@]2(C)O1,outcome,[2],inactive
C[C@]12C=CC(=O)C=C1CC[C@H]1[C@@H]3C[C@@H](O)[C@](O)(C(=O)CO)[C@@]3(C)C[C@H](O)[C@@]12F,outcome,[2],inactive
C[C@]12CCC(=O)C=C1CC[C@@H]1[C@@H]2C(=O)C[C@@]2(C)[C@H]1CC[C@]2(O)C(=O)CO,outcome,[2],inactive
CCCCCCCCC(=O)NCc1ccc(O)c(OC)c1,outcome,[2],inactive
same,max response,[3],11.4%
same,Potency,[4],inactive
same,outcome,[8],inactive
same,outcome,[10],inactive
COc1cccc2c1C(=O)c1c(O)c3c(c(O)c1C2=O)C[C@@](O)(C(C)=O)C[C@@H]3O[C@H]1C[C@H](N)[C@H](O)[C@H](C)O1,outcome,[2],inactive
CCC(=O)O[C@H]1CC[C@H]2[C@@H]3CCC4=CC(=O)CC[C@]4(C)[C@H]3CC[C@]12C,Potency,[7],31.6 µM (active)
same,outcome,[2],inactive
same,max response,[3],-14.3%
same,Potency,[4],inactive
CC(=O)Oc1ccc(C(c2ccc(OC(C)=O)cc2)c2ccccn2)cc1,outcome,[2],inactive
FC(F)(F)C(Cl)Br (centres undefined),outcome,[2],inactive
C/C=C/c1ccc(O)c(OC)c1,outcome,[2],inactive
O=c1n(Cl)c(=O)n(Cl)c(=O)n1Cl,activation,[6],0.274% (inactive)
same,Potency,[7],inactive
same,outcome,[2],inactive
same,outcome,[8],inactive
same,Potency,[9],inactive
same,outcome,[10],inactive
CN(C)C(=O)Nc1ccc(Cl)c(Cl)c1,outcome,[2],inactive
O=C1O[C@H]([C@@H](O)CO)C(O)=C1O,outcome,[2],inactive
